Assay results reported in PubChem BioAssay AID1159580 (chemical genetic matrix, 2015).
Hit rate of the full screen: of about 5,500 compounds, about 2,000 (36%) were called active. Inconclusive results (about 18%) are left out. No stated cut-off is given here; in the data, active means normalized growth mostly below about 0.91 (no sharp cut-off); inconclusive means no clear call, values can overlap the other calls; inactive means mostly above about 0.92. Some of the results follow.

Test: chemical genetic growth profiling, strain panel (AID 1159580);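 further: tested at 20 µM; growth read once vehicle control cultures reached saturation at 30 °C; 1 = growth at the plate median or of vehicle wells; lower values mean less growth of the strain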
Settings: S. cerevisiae deletion strains, growth OD

Measured: normalized growth

CC(=O)Nc1cccc(O)c1
inactive: locus YAL013W, strain DEP1, hits give low values 1 | locus YAL021C, strain ccr4, hits give low values 1.01 | locus YAL026C, strain drs2, hits give low values 1.03 | locus YAL030W, strain snc1, hits give low values 1.01 | locus YBL061C, strain skt5, hits give low values 1.01 | locus YBR009C, strain hhf1, hits give low values 0.984 | locus YBR021W, strain FUR4, hits give low values 1.01 | locus YBR023C, strain chs3, hits give low values 1.03 | locus YBR171W, strain sec66, hits give low values 1.02 | locus YBR229C, strain ROT2, hits give low values 1.01 | locus YBR231C, strain swc5, hits give low values 1 | locus YBR279W, strain paf1, hits give low values 1.02 | locus YCL011C, strain gbp2, hits give low values 1.04 | locus YCL016C, strain dcc1, hits give low values 1.05 | locus YCL029C, strain bik1, hits give low values 0.993 | locus YCL061C, strain MRC1, hits give low values 1.01 | locus YCL069W, strain vba3, hits give low values 1.01 | locus YCR088W, strain abp1, hits give low values 1.02 | locus YDL005C, strain med2, hits give low values 1.02 | locus YDL035C, strain GPR1, hits give low values 0.992 | locus YDL040C, strain nat1, hits give low values 0.999 | locus YDL074C, strain BRE1, hits give low values 1.02 | locus YDL101C, strain DUN1, hits give low values 1.02 | locus YDL134C, strain PPH21, hits give low values 0.983 | locus YDL185W, strain tfp1, hits give low values 0.993 | locus YDL192W, strain arf1, hits give low values 1.01 | locus YDR001C, strain nth1, hits give low values 1.01 | locus YDR069C, strain doa4, hits give low values 1.03 | locus YDR101C, strain arx1, hits give low values 0.989 | locus YDR137W, strain rgp1, hits give low values 1.03 | locus YDR150W, strain NUM1, hits give low values 0.998 | locus YDR159W, strain sac3, hits give low values 0.954 | locus YDR162C, strain NBP2, hits give low values 0.999 | locus YDR195W, strain ref2 0.986 | locus YDR297W, strain sur2, hits give low values 0.998 | locus YDR318W, strain mcm21, hits give low values 1.01 | locus YDR334W, strain swr1, hits give low values 1.02 | locus YDR335W, strain msn5, hits give low values 1.01 | locus YDR388W, hits give low values 0.998 | locus YDR392W, strain spt3, hits give low values 0.99 | locus YDR502C, strain sam2, hits give low values 0.986 | locus YEL003W, strain gim4, hits give low values 1 | locus YEL037C, strain rad23, hits give low values 1 | locus YEL061C, strain CIN8 (second series), hits give low values 1 | locus YEL061C, strain CIN8, hits give low values 1.01 | locus YER015W, strain faa2, hits give low values 1.02 | locus YER016W, strain bim1, hits give low values 1.03 | locus YER110C, hits give low values 1 | locus YER111C, strain swi4, hits give low values 1.01 | locus YER155C, strain BEM2 (second series), hits give low values 0.999 | locus YER155C, strain BEM2, hits give low values 1.01 | locus YER167W, strain BCK2, hits give low values 1 | locus YFR010W, strain ubp6, hits give low values 0.994 | locus YGL078C, strain dbp3, hits give low values 0.994 | locus YGL086W, strain mad1, hits give low values 0.99 | locus YGL167C, strain pmr1, hits give low values 1.01 | locus YGL173C, strain kem1, hits give low values 0.987 | locus YGL227W, strain vid30, hits give low values 1.02 | locus YGL240W, strain doc1, hits give low values 0.977 | locus YGL248W, strain PDE1, hits give low values 1.02 | locus YGL253W, strain hxk2, hits give low values 1.04 | locus YGR078C, strain PAC10, hits give low values 1.01 | locus YGR135W, strain pre9, hits give low values 1.02 | locus YGR252W, strain gcn5, hits give low values 1 | locus YHR013C, strain ard1, hits give low values 1.04 | locus YHR027C, strain rpn1, hits give low values 1.01 | locus YHR030C, strain SLT2, hits give low values 1 | locus YHR079C, strain IRE1 (second series), hits give low values 0.997 | locus YHR094C, strain hxt1, hits give low values 0.997 | locus YHR129C, strain ARP1, hits give low values 1.01 | locus YHR142W, strain chs7, hits give low values 1.04 | locus YHR200W, strain rpn10, hits give low values 0.996 | locus YIL066C, strain RNR3, hits give low values 1 | locus YIL073C, strain SPO22, hits give low values 1.02 | locus YIL125W, strain kgd1, hits give low values 0.994 | locus YIR030C, strain dcg1, hits give low values 0.991 | locus YJL092W, strain hpr5, hits give low values 1.01 | locus YJL095W, strain BCK1 (second series), hits give low values 1.03 | locus YJL095W, strain BCK1, hits give low values 1.03 | locus YJL115W, strain asf1, hits give low values 1.02 | locus YJL129C, strain trk1, hits give low values 1.04 | locus YJL134W, strain LCB3, hits give low values 1.02 | locus YJL154C, strain vps35, hits give low values 1.01 | locus YJL164C, strain tpk1, hits give low values 1.03 | locus YJL166W, strain qcr8, hits give low values 0.982 | locus YJL168C, strain set2, hits give low values 1.02 | locus YJL187C, strain SWE1 (second series), hits give low values 1.02
